# Results from the supplement of paper PMC9950053.
# Structures can show the parent of a compound that is named as a salt.
# System: Danio rerio larvae (5 dpf)
# Assay: startle (activity period 16 minus period 15, 20-s interval sound) minus DMSO control (percentage points); higher = stronger startle response than DMSO larvae
# Conditions: 10 µM; exposure time: 3 h pre-incubation + 3 h imaging
# Method: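 Wild-type 5 dpf zebrafish larvae (n=48 per drug, 96-well plates, 28.5 °C) were exposed to Tocris FDA-approved library compounds at 10 µM (0.1% DMSO) for 3 h before and 3 h during imaging. Images were taken every 6 s during visual (moving coloured lines) and acoustic stimuli, and larvae were tracked with the DeepLabCut-based Z-LaP Tracker. Each behavioural measure is the treated-group mean minus the DMSO vehicle control mean (n=844), in percentage points. This mapping covers compounds with 4-character plate codes.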
row,Compound,startle
1,O=c1[nH]c2ccccc2n1C1CCN(CCCC(c2ccc(F)cc2)c2ccc(F)cc2)CC1 [Pimozide],0.33
2,C=CCN1C[C@H](C(=O)N(CCCN(C)C)C(=O)NCC)C[C@@H]2c3cccc4[nH]cc(c34)C[C@H]21 [Cabergoline],-9.97
3,CC[C@@H](C(N)=O)N1CCCC1=O [Levetiracetam],1.63
4,Cc1cccc([C@H](C)c2c[nH]cn2)c1C [Dexmedetomidine hydrochloride],9.98
5,C=C1C[C@@H]2[C@H](CC[C@]3(C)C(=O)CC[C@@H]23)[C@@]2(C)C=CC(=O)C=C12 [Exemestane],1.86
6,COc1cc2c(cc1OC)C1CC(=O)C(CC(C)C)CN1CC2 (stereo unspecified) [Tetrabenazine],-4.98
7,CC(C)C[C@H]1C(=O)N2CCC[C@H]2[C@]2(O)O[C@](NC(=O)[C@@H]3C=C4c5cccc6[nH]c(Br)c(c56)C[C@H]4N(C)C3)(C(C)C)C(=O)N12 [Bromocriptine mesylate],-8.86
8,CC(O)(CS(=O)(=O)c1ccc(F)cc1)C(=O)Nc1ccc(C#N)c(C(F)(F)F)c1 (stereo unspecified) [Bicalutamide],0.428
9,CCN(C)C(=O)Oc1cccc([C@H](C)N(C)C)c1 [Rivastigmine tartrate],5.22
10,CN1C[C@H](C(=O)N[C@]2(C)O[C@@]3(O)[C@@H]4CCCN4C(=O)[C@H](Cc4ccccc4)N3C2=O)C[C@@H]2c3cccc4[nH]cc(c34)C[C@H]21 [Dihydroergotamine mesylate],6.26
11,N[C@@H]1C[C@H]1c1ccccc1 [Tranylcypromine hydrochloride],-9.63
